In the supplement of paper PMC3342239:
Where a name gives a salt, the structure may show the parent alone.

test system: Saccharomyces cerevisiae; assay: fraction of cells in G1 phase (DNA content, flow cytometry); higher = more cells with unreplicated DNA (G1 delay); settings: temperature: 30 C; YPD; JTY2953 pdr5 snq2 (sensitized); drug added to: cultures diluted from stationary phase; 6-7 h
In short: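 Library drugs were added to S. cerevisiae in YPD at 30°C, with fixation after 6–7 h for sensitized JTY2953 diluted 1∶200 from overnight and given a final 20 µg/ml, 6 h for dividing JTY2953, and 4.33 h for BY4741. Ethanol-fixed cells stained with SYTOX Green were read by flow cytometry, 10,000 events each. The G1 fraction is the ratio of the Dean-Jett-Fox G1 peak area to the G1 plus G2/M areas.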

| SMILES | fraction of cells in G1 phase |
| --- | --- |
| CC1=C(/C=C/C(C)=C/C=C/C(C)=C/C=C/C=C(C)/C=C/C=C(C)/C=C/C2=C(C)C(=O)CCC2(C)C)C(C)(C)CCC1=O [Canthaxanthin] (35.4071 µM) | 0.527 |
| COC(=O)CCc1ccc(OCC(O)CNC(C)C)cc1 (stereo not drawn) [Esmolol] (67.7089 µM) | 0.459 |
| Cn1ccnc1S [Methimazole] (175.178 µM) | 0.473 |
| CS(=O)(=O)c1ccc(C2=C(c3ccccc3)C(=O)OC2)cc1 [Rofecoxib] (63.6208 µM) | 0.536 |
| CC(C)(C)NCC(O)c1ccc(O)c(CO)c1 (stereo not drawn) [Salbutamol sulfate] (83.5711 µM) | 0.535 |
| CC(=O)Oc1ccc(C(c2ccc(OC(C)=O)cc2)c2ccccn2)cc1 [Bisacodyl] (55.3402 µM) | 0.499 |
| COc1cc2c(cc1OC)C(=O)C(CC1CCN(Cc3ccccc3)CC1)C2 (stereo not drawn) [Donepezil HCl] (48.0769 µM) | 0.515 |
| CO[C@H]1/C=C/O[C@@]2(C)Oc3c(C)c(O)c4c(O)c(c(/C=N/N5CCN(C)CC5)c(O)c4c3C2=O)NC(=O)/C(C)=C\C=C\[C@H](C)[C@H](O)[C@@H](C)[C@@H](O)[C@@H](C)[C@H](OC(C)=O)[C@@H]1C [Rifampicin] (24.3025 µM) | 0.502 |
| Cc1ccc(C(=O)c2cc(O)c(O)c([N+](=O)[O-])c2)cc1 [Tolcapone] (73.1937 µM) | 0.522 |
| Nc1ccn([C@@H]2O[C@H](CO)[C@@H](O)C2(F)F)c(=O)n1 [Gemcitabine HCl] (75.9871 µM) | 0.49 |
| COc1cc2nc(N3CCN(C(=O)C4COc5ccccc5O4)CC3)nc(N)c2cc1OC (stereo not drawn) [Doxazosin mesylate] (44.2981 µM) | 0.442 |
| CC1Cc2ccccc2N1NC(=O)c1ccc(Cl)c(S(N)(=O)=O)c1 (stereo not drawn) [Indapamide] (54.6685 µM) | 0.511 |
| COc1cc(C(=O)NS(=O)(=O)c2ccccc2C)ccc1Cc1cn(C)c2ccc(NC(=O)OC3CCCC3)cc12 [Zafirlukast] (34.741 µM) | 0.509 |
| COC(=O)N[C@H](C(=O)N[C@@H](Cc1ccccc1)[C@@H](O)CN(Cc1ccc(-c2ccccn2)cc1)NC(=O)[C@@H](NC(=O)OC)C(C)(C)C)C(C)(C)C [Atazanavir] (28.3739 µM) | 0.525 |
| CCOC(=O)/C=C(C)/C=C/C=C(C)/C=C/c1c(C)cc(OC)c(C)c1C [Etretinate] (56.4185 µM) | 0.557 |
| O=C(O)c1cc(-c2ccc(F)cc2F)ccc1O [Diflunisal] (79.9349 µM) | 0.512 |
| O=C(O)Cc1sc(-c2ccccc2)nc1-c1ccc(Cl)cc1 [Fentiazac] (60.6414 µM) | 0.533 |
| COc1cc(C)c(/C=C/C(C)=C/C=C/C(C)=C/C(=O)O)c(C)c1C [Acitretin] (61.2745 µM) | 0.563 |
| CC(c1cc2ccccc2s1)N(O)C(N)=O (stereo not drawn) [Zileuton] (84.6401 µM) | 0.53 |

| SMILES | fraction of cells in G1 phase |
| --- | --- |
| CC(=O)OCC(=O)[C@@]1(O)CC[C@H]2[C@@H]3CCC4=CC(=O)CC[C@]4(C)[C@H]3[C@@H](O)C[C@@]21C [Hydrocortisone 21-acetate] (49.4428 µM) | 0.494 |
| CN(C)CCCC1(c2ccc(F)cc2)OCc2cc(C#N)ccc21 (stereo not drawn) [Citalopram] (61.652 µM) | 0.454 |
| COc1cc2ncnc(Nc3ccc(F)c(Cl)c3)c2cc1OCCCN1CCOCC1 [Gefitinib] (44.7514 µM) | 0.535 |
| O=C1NC(=O)C(c2ccccc2)(c2ccccc2)N1 [Phenytoin] (79.2785 µM) | 0.535 |
| CN(C)CCCSc1ccccc1NC(=O)/C=C/c1ccccc1 [Cinanserin] (58.7387 µM) | 0.456 |
| CC(C)NCC(O)c1ccc2ccccc2c1 (stereo not drawn) [Pronethalol HCl] (87.2126 µM) | 0.502 |
| O=C(O)c1cn(-c2ccc(F)cc2)c2cc(N3CCNCC3)c(F)cc2c1=O [Sarafloxacin HCl] (51.8977 µM) | 0.444 |
| C[N+]1(C)[C@@H]2CC(OC(=O)C(O)(c3cccs3)c3cccs3)C[C@H]1[C@@H]1O[C@@H]12 (stereo partly drawn) [Tiotropium Br] (42.3349 µM) | 0.481 |
| COc1ccc(/C=C/C(=O)Nc2ccccc2C(=O)O)cc1OC [Tranilast] (61.0986 µM) | 0.546 |
| Cc1onc(-c2ccccc2)c1C(=O)N[C@@H]1C(=O)N2[C@@H]1SC(C)(C)[C@@H]2C(=O)O [Oxacillin sodium monohydrate] (49.9455 µM) | 0.486 |
| CC(=O)Nc1ccc(CC(=O)O)cc1 [Actarit] (103.52 µM) | 0.521 |
| Cc1ncc([N+](=O)[O-])n1CCO [Metronidazole] (116.852 µM) | 0.422 |
| C#C[C@]1(O)CC[C@H]2[C@@H]3CCC4=CC(=O)CC[C@@H]4[C@H]3CC[C@@]21C [Norethindrone] (67.0176 µM) | 0.552 |
| CC(C)C(=O)Nc1ccc([N+](=O)[O-])c(C(F)(F)F)c1 [Flutamide] (72.4068 µM) | 0.526 |
| CC(C)(O)c1ccccc1CC[C@@H](SCC1(CC(=O)O)CC1)c1cccc(/C=C/c2ccc3ccc(Cl)cc3n2)c1 [Montelukast] (34.1181 µM) | 0.532 |
| Cc1nc2n(c(=O)c1CCN1CCC(c3noc4cc(F)ccc34)CC1)CCCC2 [Risperidone] (48.7216 µM) | 0.472 |
| c1cnc(N2CCN(Cc3ccc4c(c3)OCO4)CC2)nc1 [Piribedil HCl] (67.0359 µM) | 0.532 |
| N=C(N)N1CCc2ccccc2C1 [Debrisoquin sulfate] (114.132 µM) | 0.513 |
| NCCC(O)(P(=O)(O)O)P(=O)(O)O [Pamidronic acid] (85.0806 µM) | 0.476 |
